# Measured values published in PubChem BioAssay (NCATS).
# Inconclusive results are not listed. Entries that show only a call come without a potency. Activity calls are given as the source filed them. Calls come from the whole dose curve; as a rule, active = well fitted inhibition curve with a large enough effect; inconclusive = small, poorly fitted or top-dose-only effect; inactive = flat fitted curve, though single readings scatter.
# Experiment: BET inhibitor-based combinations targeting novel dependencies in MECOM-rearranged (r) AML: AML-194 cell line (AID 2202237; note: nearly all actives have a fitted effect of over 40% in size)
# Details: AML-194 (MECOM-r AML) viability, CellTiter-Glo, 48 h; series mostly up to 46 µM
# Description: Ecotropic viral insertion site 1 (EVI1) is located on chromosome 3q26.2 as part of the MECOM (MDS and EVI1 complex) locus. Under normal hematopoiesis, EVI1 is a regulator of hematopoietic stem cell maintenance and self-renewal and EVI1 levels decrease as the cells differentiate. In approximately 5-10% of de novo acute myeloid leukemia (AML) EVI1 is aberrantly expressed, including Chromosomal inv(3)(q21;q26.2) or t(3;3)(q21;q26.2) alterations (MECOM-r) that account for about 50% of AML with EVI1 overexpression 31. AMLs with high levels of EVI1 have a poor prognosis and an overall survival time averaging between 10-14 months. EVI1 overexpression confers resistance in leukemia cells, highlighting the need to develop new targeted therapies for EVI1 overexpressing AMLs.
# Here, we performed an unbiased chemical drug screening by evaluating the single agent activity of a collection of 2,480 oncology-focused, approved and investigational drugs (NCATS Mechanism Interrogation Plates, MIPE v5.0) against a panel of seven AML cell lines. These included four MECOM-r cell-lines (AML-191, AML-194, UCSD-AML1 and HNT-34) and three non-MECOM-r AMLs (MV4-11, OCI-AML3 and SET-2). Exploiting the mechanistic redundancy built in the library, we identified target-level sensitivities in MECOM-r AML cells and relative activity as compared to other AML subtypes.
# A collection of 2480 mechanistically annotated dugs (MIPE v5.0) was used to screen four 3q26.2 rearranged AML cell lines and three non-3q26.2 rearranged AML cell lines. This library purposely exploits redundancy by including multiple inhibitors of key onco-targets, while simultaneously encompassing mechanistic diversity, targeting more than 800 distinct mechanisms of action. Briefly, cells were seeded in 5 uL of growth media using a Multidrop Combi dispenser into 1536 well white polystyrene tissue culture treated plates (Corning) at a density of 500cells/well. For each cell-line, for each of the 2480 drugs in MIPE v5.0 library, an 11-point dose curve was generated via a 1536 pin-tool. Plates were incubated for 48 hr at standard incubator conditions, covered by a stainless steel gasketed lid to prevent evaporation. Cell viability was determined by luminescence based, Cell Titer Glo assay (Promega). In detail, 3 uL of Cell Titer Glo were added to each well and plates were incubated at room temperature for 15 min with a stainless-steel lid in place. Luminescence readings were taken using a Viewlux (PerkinElmer) with a 2 s exposure time per plate. Compound dose-response curves were normalized to DMSO and empty well controls on each plate. Quantitative drug activity data from dose-response curves was determined utilizing area Under the Curve (AUC) and Z-transformed AUC (Z-AUC, a mean-centering transformation applied to each individual cell-line screened).
# Potency is the fitted concentration of half-maximal effect.
row,SMILES,Potency
1,CSCC[C@@H](NC(=O)[C@@H](Cc1ccccc1)NC(=O)CNC(=O)CNC(=O)[C@@H](N)Cc1ccc(O)cc1)C(=O)O,inactive
2,CCCN1CCO[C@@H]2c3cc(O)ccc3OC[C@H]21,inactive
3,Cc1[nH]nc2ccc(-c3cncc(OC[C@@H](N)Cc4c[nH]c5ccccc45)c3)cc12,934 nM (active)
4,COC[C@H]1OC(=O)c2coc3c2[C@@]1(C)C1=C(C3=O)[C@@H]2CC[C@H](O)[C@@]2(C)C[C@H]1OC(C)=O,8330 nM (active)
5,CC[C@H]1/C=C\C=C/C[C@@H](C)[C@H](O)[C@@](C)(O)C(=O)[C@@H](C)[C@H](O)[C@@H](C)C(=O)[C@@H](C)[C@H](O)[C@@H](C)/C=C\C(=O)O[C@@H]2[C@H](C)[C@H](CC1)O[C@]1(CC[C@H](C)[C@H](C[C@@H](C)O)O1)[C@H]2C,2950 nM (active)
6,O=C1C=CC[C@@H]2[C@H]3CCCN4CCC[C@@H](CN12)[C@@H]34,inactive
7,CN1C(=O)COc2c(C(=O)NC3CN4CCC3CC4)cc(Cl)cc21 (stereo not given),inactive
8,COC(=O)[C@]12CCC(C)(C)C[C@H]1[C@H]1C(=O)C=C3[C@@]4(C)C=C(C#N)C(=O)C(C)(C)[C@@H]4CC[C@@]3(C)[C@]1(C)CC2,2630 nM (active)
9,O=c1[nH]c2ccccc2n1CCCN1CCC(n2c(=O)[nH]c3cc(Cl)ccc32)CC1,inactive
10,CC1(C)CC[C@]2(NC(=O)C(C)(F)F)CC[C@]3(C)[C@H](C(=O)C=C4[C@@]5(C)C=C(C#N)C(=O)C(C)(C)[C@@H]5CC[C@]43C)[C@@H]2C1,1860 nM (active)
11,O=c1[nH]c2ccc(Cl)cc2c(N[C@@H]2CN3CCC2CC3)c1-c1nc2ccccc2[nH]1,332 nM (active)
12,COc1cc(C)[nH]c(=O)c1CNC(=O)c1c(C)n([C@H](C)C2CCN(CC(F)(F)F)CC2)c2ccccc12,inactive
13,Fc1ccc(C(OCCN2CCN(CCCc3ccccc3)CC2)c2ccc(F)cc2)cc1,23500 nM (active)
14,C[C@]12COC(=O)C[C@@H]1CC[C@@H]1[C@@H]2CC[C@@]2(C)[C@H]1CC[C@]2(C)O,inactive
15,O=C(Oc1ccc([N+](=O)[O-])cc1)N1CCN(Cc2cccc(Oc3ccccc3)c2)CC1,inactive
16,CC(C)(O)/C=C\C(=O)[C@](C)(O)[C@H]1[C@H](O)C[C@]2(C)[C@@H]3CC=C4[C@@H](C=C(O)C(=O)C4(C)C)[C@]3(C)C(=O)C[C@@]12C,417 nM (active)
17,CN(C)CCN(C)CCc1ccc(Cl)c(Cl)c1,inactive
18,C[C@]12CC[C@H]3[C@@H](CCC4=CC(=O)CC[C@@]43C)[C@H]1CC[C@H]2OC(=O)CCC1CCCC1,inactive
19,CC(=O)O[C@@]12CO[C@@H]1C[C@H](O)[C@@]1(C)C(=O)[C@H](O)C3=C(C)[C@@H](O)C[C@@](O)([C@@H](OC(=O)c4ccccc4)[C@H]21)C3(C)C,23500 nM (active)
20,C/C1=C/C[C@@H](/C(C)=C/c2csc(C)n2)OC(=O)C[C@H](O)C(C)(C)C(=O)[C@H](C)[C@@H](O)[C@@H](C)CCC1,93.4 nM (active)

row,SMILES,Potency
1,CCC1(c2ccc(N)cc2)CCC(=O)NC1=O (stereo not given),inactive
2,C[C@]12CCC(=O)C(O)=C1CC[C@@H]1[C@@H]2CC[C@]2(C)C(=O)CC[C@@H]12,inactive
3,CC1=C2C[C@H]3[C@@H](CC=C4C[C@@H](O)CC[C@@]43C)[C@@H]2CC[C@]12O[C@@H]1C[C@H](C)CN[C@H]1[C@H]2C,inactive
4,CCN(CC)C(=O)c1ccc(C2=CC3(CCNCC3)Oc3cccc(O)c32)cc1,inactive
5,CN1C(=O)[C@@H](NC(=O)[C@H](CCC(F)(F)F)[C@H](CCC(F)(F)F)C(N)=O)N=C(c2ccccc2)c2ccccc21,inactive
6,CCOC(=O)c1c(C(C#N)=CN)c2ccc(Cl)c(Cl)c2n1C,inactive
7,C[C@]12CC[C@H](O)CC1=CC[C@@H]1[C@@H]2CC[C@]2(C)C(=O)CC[C@@H]12,inactive
8,COC(=O)[C@@]12OC[C@]34[C@H]([C@@H](O)[C@@H]1O)[C@@]1(C)CC(=O)C(O)=C(C)[C@@H]1C[C@H]3OC(=O)[C@H](OC(=O)/C=C(\C)C(C)C)[C@@H]24,5.9 nM (active)
9,COCC1(CO)C(=O)C2CCN1CC2 (stereo not given),10500 nM (active)
10,COC1=C[C@@H]2[C@@H]3Cc4ccc(OC)c(O)c4[C@]2(CCN3C)CC1=O,inactive
11,O=C(NCC1CCOCC1)c1cnc(Nc2ccc(Cl)cc2Cl)nc1C(F)(F)F,inactive
12,C[C@@H]1O[C@@H](O[C@@H]2C=C3CC[C@@H]4[C@H](CC[C@]5(C)[C@@H](c6ccc(=O)oc6)CC[C@]45O)[C@@]3(C)CC2)[C@H](O)[C@H](O)[C@H]1O,14.8 nM (active)
13,C[C@H]1CCC/C=C/C2C[C@H](O)C[C@H]2[C@H](O)/C=C/C(=O)O1 (stereo not given in full),372 nM (active)
14,CCOC(=O)Nc1ccc(NCc2ccc(F)cc2)cc1N,inactive
15,O=P1(N(CCCl)CCCl)NCCCO1 (stereo not given),inactive
16,CCN1C[C@]2(OC(=O)c3ccccc3NC(C)=O)CC[C@H](OC)[C@@]34[C@H]5CC6[C@@H](OC)C[C@](O)(C(C[C@@H]23)[C@@H]14)[C@@]5(O)[C@@H]6OC,inactive
17,O=C1CC[C@@]2(O)[C@H]3Cc4ccc(O)c5c4[C@@]2(CCN3CC2CC2)[C@H]1O5,inactive
18,C#CCN(C)[C@H](C)Cc1ccccc1,inactive
19,CC(O)(CS(=O)(=O)c1ccc(F)cc1)C(=O)Nc1ccc(C#N)c(C(F)(F)F)c1 (stereo not given),inactive
20,O=C(O)c1nn(Cc2ccc(Cl)cc2Cl)c2ccccc12,inactive
